System: Plasmodium falciparum
Experiment: GSK_TCMDC: Inhibition of Plasmodium falciparum 3D7 in whole red blood cells, using parasite LDH activity as an index of growth. Test compounds present at 2uM
Assay type: functional

Row | SMILES | Inhibition [%]
1 | Nc1ccc(-c2nc3cc(Oc4ccc5[nH]c(-c6ccc(N)cc6)nc5c4)ccc3[nH]2)cc1 | 100
2 | CCCCOc1ccc(-c2nc3ccccc3[nH]2)cc1 | 86
3 | Br.CC1(C)NC(N)=NC(=N)N1OCCCOc1cc(Cl)cc(Cl)c1 | 95
4 | O=C(NCCc1ccccc1F)c1cc(Br)cc(N2CCN(c3ccncc3)CC2)c1.O=C(O)C(F)(F)F | 97
5 | CCNc1cc(C)nc(Nc2ccc(NC(=O)c3ccc(OC)c(OC)c3)cc2)n1 | 100
6 | Cc1noc(-c2ccc3c(c2)CCN(CCC2CCC(NC(=O)/C=C/c4ccc(F)cc4)CC2)CC3)n1.Cl (stereo unspecified) | 91
7 | CCNc1cc(C(=O)N[C@@H](Cc2ccccc2)[C@H](O)CNC2C3CC4CC(C3)CC2C4)cc(N2CCCCS2(=O)=O)c1.Cl (stereo partly specified) | 97
8 | COc1cc2nc(NCCc3ccccc3)nc(NCCc3ccccc3)c2cc1OC | 100
9 | CCN1CCN(c2cc(C)c3cc(NC(=O)c4cccc(C(F)(F)F)c4)ccc3n2)CC1 | 100
10 | Clc1ccc2c(Cl)c(CNCCCNc3nc4ccccc4[nH]3)[nH]c2c1 | 100
11 | Cc1cc(N[C@@H](Cc2ccccc2)C(=O)NCCOc2ccccc2)nc(Nc2ccccc2)n1.O=C(O)C(F)(F)F | 100
12 | Cc1cccc2nc(-c3cccc(-c4ccc(NC(=O)Cc5ccc[n+]([O-])c5)cc4)c3)[nH]c12 | 99
13 | COc1ccc(-c2ccc(NC(=O)c3cccc(Cl)c3)cc2)cc1CN(C)CCN(C)C.O=C(O)C(F)(F)F | 100
14 | Cc1cccc2nc(-c3ccc(-c4ccc(NC(=O)C(C)CN5CCN(C)CC5)cc4)s3)[nH]c12 (stereo unspecified) | 100

System: Plasmodium falciparum
Experiment: GSK_TCMDC: Inhibition of Plasmodium falciparum Dd2 in whole red blood cells, using parasite LDH activity as an index of growth. Test compounds present at 2uM
Assay type: functional

Row | SMILES | Inhibition [%]
15 | O=C(Nc1cccc(C(F)(F)F)c1)c1cccc2nc(C(F)(F)F)[nH]c12 | 98
16 | Cc1ccc(S(=O)(=O)NC2CCN(c3ccnc4cc(Cl)ccc34)C2)cc1.O=C(O)C(F)(F)F (stereo unspecified) | 90
17 | COc1cc(C(C)C)ccc1C1CCN(CCCCNC(=O)c2ccc(NC(=O)c3ccc(Cl)cc3)cc2)CC1.O=C(O)/C=C/C(=O)O | 99
18 | CCOC(=O)c1cc(C(=O)OC)c2ccccn12 | 2
19 | CC(C)C[C@@H](NC(=O)NC1CCC(CCN2C3CCC2CC(OC(=O)C(CO)c2ccccc2)C3)CC1)C(O)(c1ccccc1)c1ccccc1 (stereo partly specified) | 71
20 | COc1ccc(-n2nc(C)c3c2NC(=O)CC3c2ccccc2OCc2ccc(F)cc2)cc1 (stereo unspecified) | 65
21 | Nc1c2c(nc3ccc(Oc4ccc(Br)cc4Br)cc13)CCCC2 | 47
22 | C=CCn1c(=N)c(C(=O)NCc2ccc(F)cc2)cc2c(=O)n3cccc(C)c3nc21 | 11
23 | CN(C)CCOc1ccc2c(=O)cc(CCc3cccc(F)c3F)n(CC(=O)N(C)Cc3ccc(-c4ccc(C(F)(F)F)cc4)cc3)c2c1.O=C(O)C(O)C(O)C(=O)O | 60
24 | O=C(Nc1ccc(-c2cccc(-c3nc4cc(F)ccc4[nH]3)c2)cc1)Nc1ccsc1 | 51
25 | NCC1CCCN1Cc1ccc(-c2ccc(-c3nc4cc(C(F)(F)F)ccc4[nH]3)s2)cc1.O=C(O)C(F)(F)F (stereo unspecified) | 97
26 | Cc1[nH]c2ccc(-c3ccccc3)cc2c(=O)c1Br | 97
27 | Cc1cccc2nc(-c3cccc(-c4cccc(NC(=O)c5cncn5C)c4)c3)[nH]c12 | 91
28 | Cl.O=C(Nc1ccc2c(c1)CCN(C1CCC1)CC2)c1ccc(-c2cn3ccccc3n2)cc1 | 42
29 | CCCCN(CCCC)CCC(O)C(=Cc1ccc(Cl)cc1Cl)c1ccc(C(F)(F)F)cc1N (stereo unspecified) | 99
30 | CC(=O)c1ccc(-c2ccc(C(=O)NCCCCN3CCC(c4ccc5c(c4OCC(N)=O)CCCC5)CC3)cc2)s1 | 4
31 | OC(CNC1CCCCC1)Cn1c2ccc(Br)cc2c2cc(Br)ccc21 (stereo unspecified) | 100
32 | O=C(Nc1ccc(Br)cc1)N(CCN1CCOCC1)CC(O)COCc1ccc(F)cc1.O=C(O)C(F)(F)F (stereo unspecified) | 3
33 | CNCCNCc1cccc(-c2ccc(-c3nc4cc(C(F)(F)F)ccc4[nH]3)cc2)c1.O=C(O)C(F)(F)F | 92
34 | O=S(=O)(Nc1ccc(CCN2CCCCC2CCN2CCCC2)cc1)c1ccc(-c2ccccc2)cc1 (stereo unspecified) | 18
35 | O=C(/C=C/c1ccc(Cl)c(Cl)c1)NCCCCCCN1CCN(C(=O)Nc2ccc(Cl)c(C(F)(F)F)c2)CC1 | 43
36 | CCCCCOc1ccc(C(O)C(CCC(CN2CCCCCC2)C(O)c2ccc(OCCCCC)cc2)CN2CCCCCC2)cc1.Cl (stereo unspecified) | 93
